Laboratory results reported in PubChem BioAssay (EPA / NIEHS).
Activity calls are given as the source filed them. Rule for the calls: active = hit-call score of the fitted dose curve at least 0.9, where 1 is the maximum; inactive = score below 0.9.

Read-out: Cytochrome P450 (CYP24A1), CYP24A1 (gene 1591)
Assay: LTEA_HepaRG_CYP24A1: Life Technologies and Expression Analysis (LTEA) Assay for Cytochrome P450 (CYP24A1) using HepaRG (AID 2283478)
Settings: mRNA level, 48 h; actives raise or lower the signal
Summary of the method: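 mRNA of CYP24A1 quantified by TaqMan qRT-PCR (ACTB/GAPDH/POLR2A normalization) after 48 h chemical exposure of HepaRG cells, top concentration 100 uM, half-log steps, 0.5% DMSO vehicle, duplicates. Curves fitted bidirectionally against DMSO baseline.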

outcome, inactive:
CC(=O)OCC(COC(C)=O)OC(C)=O, CCCC(=O)O, Cc1cc(Cc2ccc(N)c(C)c2)ccc1N, CCCCC(CC)CO (stereo not given), CC1(C)C(=O)NC(=O)N1CO, O=C(O)CC(O)(CC(=O)O)C(=O)O, CCCCCCC(CCCCCCCCCCC(=O)OCC(COC(C)=O)OC(C)=O)OC(C)=O (stereo not given), NC1CCCCC1, CC(C)(O)c1ccc(CNC(=O)c2cccnc2Oc2ccc(F)cc2)cc1, C=CCCCCCCCCCCCC, CC(C)OC(=O)C(C)(C)Oc1ccc(C(=O)c2ccc(Cl)cc2)cc1, O=C(Oc1ccccc1)c1cccc(C(=O)Oc2ccccc2)c1, CN(C)C(=O)NC1(c2ccccc2)CCN(CCC[C@]2(c3ccc(Cl)c(Cl)c3)CCCN(C(=O)c3ccccc3)C2)CC1, O=C1OC(c2ccc(O)cc2)(c2ccc(O)cc2)c2ccccc21, CC(=O)OC1CC(C)OC(C)O1 (stereo not given), O=C(O)c1cccnc1, NCCOCCOCCN, O=C1O[C@H]([C@H](O)CO)C(O)=C1O, CCN(CC)CCOc1ccc(C(=C(Cl)c2ccccc2)c2ccccc2)cc1, CCCCC(CC)COP(=O)(OCC(CC)CCCC)OCC(CC)CCCC (stereo not given), CC(=O)CC(c1ccccc1)c1c(O)c2ccccc2oc1=O (stereo not given), C/C=C/c1ccc(OC)cc1, O=C(O)c1[nH]n(-c2ccc(S(=O)(=O)O)cc2)c(=O)c1N=Nc1ccc(S(=O)(=O)O)cc1, Oc1ccc(O)cc1, NC=O, CCc1nc(N)nc(N)c1-c1ccc(Cl)cc1, Cc1cn([C@H]2C=C[C@@H](CO)O2)c(=O)[nH]c1=O

Read-out: Cytochrome P450 (CYP1A2), CYP1A2 (gene 1544)
Assay: LTEA_HepaRG_CYP1A2: Life Technologies and Expression Analysis (LTEA) Assay for Cytochrome P450 (CYP1A2) using HepaRG (AID 2283479);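 for AC50: TaqMan qRT-PCR transcript level normalized to ACTB GAPDH and POLR2A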
Settings: mRNA level, 48 h; actives raise or lower the signal
Summary of the method: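 CYP1A2 transcript measured by TaqMan qRT-PCR against three housekeeping genes after 48-hour chemical exposure of HepaRG cells. Eight-point half-log series topping at 100 uM in 0.5% DMSO, duplicates; gain or loss fitted relative to vehicle.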

outcome, inactive:
CC(=O)OCC(COC(C)=O)OC(C)=O, CCCC(=O)O, CC1(C)C(=O)NC(=O)N1CO, O=C(O)CC(O)(CC(=O)O)C(=O)O, CCCCCCC(CCCCCCCCCCC(=O)OCC(COC(C)=O)OC(C)=O)OC(C)=O (stereo not given), NC1CCCCC1, CC(C)(O)c1ccc(CNC(=O)c2cccnc2Oc2ccc(F)cc2)cc1, CN(C)C(=O)NC1(c2ccccc2)CCN(CCC[C@]2(c3ccc(Cl)c(Cl)c3)CCCN(C(=O)c3ccccc3)C2)CC1, O=C(O)c1cccnc1, NCCOCCOCCN, O=C1O[C@H]([C@H](O)CO)C(O)=C1O, CCN(CC)CCOc1ccc(C(=C(Cl)c2ccccc2)c2ccccc2)cc1, CC(=O)CC(c1ccccc1)c1c(O)c2ccccc2oc1=O (stereo not given), C/C=C/c1ccc(OC)cc1, CC(C)c1cccc(C(C)C)c1, NC=O, Cc1cn([C@H]2C=C[C@@H](CO)O2)c(=O)[nH]c1=O

AC50, active:
Cc1cc(Cc2ccc(N)c(C)c2)ccc1N 50 µM, CCCCC(CC)CO (stereo not given) 50 µM, C=CCCCCCCCCCCCC 50 µM, CC(C)OC(=O)C(C)(C)Oc1ccc(C(=O)c2ccc(Cl)cc2)cc1 28.1 µM, O=C(Oc1ccccc1)c1cccc(C(=O)Oc2ccccc2)c1 52.2 µM, O=C1OC(c2ccc(O)cc2)(c2ccc(O)cc2)c2ccccc21 72.4 µM, CC(=O)OC1CC(C)OC(C)O1 (stereo not given) 50 µM, CCCCC(CC)COP(=O)(OCC(CC)CCCC)OCC(CC)CCCC (stereo not given) 24.6 µM, O=C(O)c1[nH]n(-c2ccc(S(=O)(=O)O)cc2)c(=O)c1N=Nc1ccc(S(=O)(=O)O)cc1 14.8 µM, Oc1ccc(O)cc1 50 µM, CCc1nc(N)nc(N)c1-c1ccc(Cl)cc1 23.8 µM
